Shown are actives, neighbours in structure and some others; about 0.97% of the full set was active somewhere.
CtBP-E1A inh: qHTS Assay for Inhibitors of the CtBP/E1A Interaction; CtBP / adenovirus E1A interaction (AlphaScreen); AlphaScreen GST-E1A/His-CtBP binding, 1536-well; active compounds read low; activity change, % (test concentration not listed); actives 0.49% (n = 340,000)
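GST-E1A and His-tagged CtBP (125 nM each as 5X stock) were preincubated with pin-transferred compound for 2 h at 37 °C in the dark, then glutathione donor and nickel acceptor beads were added for 1 h before AlphaScreen reading.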
Six1-Eya2 blk: qHTS Assay for Inhibitors of the Six1/Eya2 Interaction; Homeobox protein SIX1 (Homo sapiens) + Protein phosphatase EYA2 (Homo sapiens), …; AlphaScreen GST-Six1/His-Eya2 binding, biochemical; active compounds read low; activity change, % (test concentration not listed); actives 0.56% (n = 360,000)
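GST-Six1 + His-Eya2 (5X stock: 250/500 nM); Tris pH 8.0, 300 mM NaCl, 0.05% BSA, 0.02% Tween 20; GSH donor/Ni acceptor beads; 1 h 37 °C dark; AlphaScreen readout.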
PI4K2A inh: qHTS for small molecular inhibitors of PI4K2A | Phosphatidylinositol 4-kinase type 2-alpha (Homo sapiens), Q9BTU6 | purified PI4K2A, ADP-Glo luminescence, 1 h; active compounds read low | activity change, negative = inhibition, % at 76.9 µM | actives 0.13% (n = 420,000); in the data active means activity change below about -50%; inconclusive means mostly about -30% to -49%
Target sequence (Q9BTU6 whole entry, looked up): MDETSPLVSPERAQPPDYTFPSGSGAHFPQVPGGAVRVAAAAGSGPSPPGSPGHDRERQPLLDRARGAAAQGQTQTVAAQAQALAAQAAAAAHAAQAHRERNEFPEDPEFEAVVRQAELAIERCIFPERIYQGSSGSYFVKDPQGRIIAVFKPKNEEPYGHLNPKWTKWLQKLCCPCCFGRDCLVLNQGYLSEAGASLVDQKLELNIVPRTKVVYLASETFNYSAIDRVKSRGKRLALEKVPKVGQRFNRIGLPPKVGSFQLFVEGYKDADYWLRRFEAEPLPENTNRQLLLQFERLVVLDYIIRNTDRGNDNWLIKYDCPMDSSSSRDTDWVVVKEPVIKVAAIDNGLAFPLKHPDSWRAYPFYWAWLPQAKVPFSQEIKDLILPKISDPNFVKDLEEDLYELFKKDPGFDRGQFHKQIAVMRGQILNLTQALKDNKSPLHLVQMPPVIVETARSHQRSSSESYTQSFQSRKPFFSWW
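In this quantitative HTS, ADP production by PI4K2A was quantified luminescently after 1 h at ambient temperature; 100 microM adenosine served as plate-quality control.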
Eya2 phos inh: qHTS Assay for Inhibitors of the Phosphatase Activity of Eya2; Potency, µM (titrated, usually from 76.9 µM), hits mostly inhibitors; AID 488837, 2010; recombinant Eya2, OMFP fluorescence dephosphorylation (OMFP is methylfluorescein phosphate); Protein phosphatase EYA2 (Homo sapiens), O00167; actives 0.006% (n = 330,000); active means well fitted inhibition curve with a large enough effect; inconclusive means small, poorly fitted or top-dose-only effect, or effect the other way
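Eya2 (0.2 uM) preincubated 10 min at ambient with compound, then OMFP substrate added at 50 uM; 10 min reaction in 50 mM HEPES pH 7.5, 50 mM NaCl, 5 uM MgCl2, 0.05% BSA, 1 mM DTT. Fluorescence read at Ex 485/Em 525 nm.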
CCT chaperon mod: High-Throughput Screening for Modulators of Cytosolic Chaperonin Activity. actives 0.3% (n = 360,000). AID 651819, 2012. purified chaperonin ATPase assay, HTRF ADP detection, 30 min. activity change, % (test concentration not listed), hits read low; in the data active means activity change below about -30%
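Nucleotide hydrolysis assay: TRiC at 20–40 nM final (set by batch activity) with 10 uM ATP, 30 min at 37 °C, in presence of 76 uM compound. Detection by competitive ADP HTRF, 30 min ambient.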
A number is an active result; i = inactive; ? = inconclusive; nt = not tested or not shown. Unless noted, no stated cut-off is given here; in the data, active means activity change below about -65%; inconclusive means mostly about -30% to -63%; inactive means weaker than that.

SMILES | CtBP-E1A inh | Six1-Eya2 blk | PI4K2A inh | Eya2 phos inh | CCT chaperon mod
Oc1ccc2ccccc2c1N=Nc1ccccc1F | ? | -88 | i | i | i
COc1ccccc1-c1noc(-c2ccc(N(C)Cc3ccccc3)c([N+](=O)[O-])c2)n1 | nt | nt | i | nt | nt
Cc1ccc2c(c1)CCCN2C(=O)c1cc(C)c(C)s1 | i | i | i | i | -32.6
Cc1ccc(C)c(CN2C(=O)c3ccccc3S(=O)c3ccc(C(=O)NCc4ccco4)cc32)c1 (configuration not stated) | nt | nt | i | nt | nt
CC(C)(C)OC(=O)CC12CCCCC1NC(=O)O2 (configuration not stated) | i | i | i | i | -49
O=C(N/N=C/c1cc(O)ccc1Br)c1cccnc1 | -93 | -91 | i | i | i
C/C(=N\Nc1ccc2nncn2n1)c1ccccn1 | -95.5 | -91.1 | i | i | i
COc1cc(C=O)ccc1OS(=O)(=O)c1ccccc1[N+](=O)[O-] | i | i | i | i | -42.4
COc1ccc(C(CCNCc2ccc(N(C)C)cc2)c2ccccc2OC)cc1 (configuration not stated) | -75 | -74 | i | ? | i
Cc1cc(C)cc(NC(=O)C(=O)NC(C)c2ccccc2)c1 (configuration not stated) | nt | nt | i | nt | nt
COc1ccc(NC(=O)CCC(=O)Nc2cc(OC)c(NC(=O)c3cccs3)cc2OC)cc1 | -79.3 | -79.3 | i | i | i
O=C(/C=C/c1ccccc1)N1CCN(Cc2cc(=O)n3nc(-c4ccccc4)sc3n2)CC1 | nt | nt | i | nt | nt
COc1ccc(/C(C)=C/C(=O)O)c(OC)c1 | nt | nt | i | nt | nt
COc1ccc(NC(=O)C(NC(C)=O)C(=O)NCc2ccccc2OC)cc1 (configuration not stated) | i | i | i | i | i
COc1ccccc1OCC(=O)N/N=C1\CCc2ccccc21 | i | i | i | i | -34
CCOC(=O)C1CCCN(C(=O)c2ccc(C)c(NC(=O)C3=C(C)OCCS3)c2)C1 (configuration not stated) | i | i | i | i | -65.9
NC1=NN=C(N2N=C(c3ccccc3)CC2(O)C(F)(F)F)n2ncnc2C1 (configuration not stated) | -69.9 | ? | i | i | i
COc1ccc(C(=O)NNC(=O)c2ccccn2)cc1 | nt | i | -85 | i | i
CCN(CC)c1ccc(NC(=O)c2ccco2)cc1 | i | i | i | i | i
Cc1ccsc1C=Nc1ccc(O)cc1 | ? | ? | -59.3 | i | i
Cc1cccc(OCc2nc(C#N)c(N3CCCC3)o2)c1 | ? | i | i | i | -30.2
CCc1noc(-c2ccc(N3CCC(C)CC3)c([N+](=O)[O-])c2)n1 | nt | nt | i | nt | nt
Oc1ccccc1/C=N/Nc1nc2ccccc2o1 | -77 | -72 | i | i | i
COc1ccccc1C(=O)NC(=S)/C=C1/N(C)c2ccccc2C1(C)C | -74 | -73 | i | i | i
N#CC(C#N)=c1ccc2c(c1)N1C3=C(CCCC3)CC3CCCCC31N=2 (configuration not stated) | i | i | ? | i | i
O=C1c2cccc(O)c2C(=O)c2c(O)cccc21 | nt | nt | i | i | nt
CN(C)CCNc1ccc2nnn3c4ccc(O)cc4c(=O)c1c23 | i | -76.6 | i | nt | i
COc1ccc(OC)c(S(=O)(=O)N2CCCCC2C(=O)N2CCN(Cc3ccc(F)cc3)CC2)c1 (configuration not stated) | nt | nt | i | nt | nt
Cc1ccc(Cl)cc1N1CCN(C(=O)c2sc3nc4n(c(=O)c3c2C)CCC4)CC1 | nt | nt | i | nt | nt
Cc1cccc(OCc2nc(C#N)c(N3CC(C)CC(C)C3)o2)c1 (configuration not stated) | i | ? | i | i | i

Source: PubChem BioAssay
